ChEMBL document CHEMBL1157539, “Thousands of chemical starting points for antimalarial lead identification” (Nature, 2010)
Values joined by “and” are separate entries in the source; they are usually repeats but may differ in a detail not shown here. Identical values can stand only once.

Experiments:
Type in all cases: functional
Plasmodium falciparum [1] = experiment: GSK_TCMDC: Inhibition of Plasmodium falciparum 3D7 in whole red blood cells, using parasite LDH activity as an index of growth. Test compounds present at 2uM
Plasmodium falciparum [2] = experiment: GSK_TCMDC: Inhibition of Plasmodium falciparum Dd2 in whole red blood cells, using parasite LDH activity as an index of growth. Test compounds present at 2uM
HepG2 = experiment: GSK_TCMDC: Percent inhibition of human HepG2 cell line. Test compounds present at 10uM.

Compound | Inhibition (Plasmodium falciparum [1]) | Inhibition (Plasmodium falciparum [2]) | Inhibition (HepG2)
Cc1ccc(-c2nnc(-c3ccc(C(=O)NC4CCN(Cc5ccc(C#N)cc5)CC4)cc3)o2)cc1Br | 91% | 7% | 41%
O=C(Nc1cccc(-c2ccc(CN3CCCC3)cc2)c1)c1cccc(Cl)c1.O=C(O)C(F)(F)F | 100% | 61% | 32%
COc1cc2ccccc2c(OC)c1CNCCCCCCNCc1c(OC)cc2ccccc2c1OC.CS(=O)(=O)O | 93% | 91% | 100%
CN(C)CCN(C)Cc1ccc(-c2ccc3c(Nc4ccc(F)cc4Cl)ccnc3c2)o1 | 100% | 100% | 31%
Br.C/C=C/C=C/C1=NCCc2cc(OCCC)ccc21 | 87% | 40% | 0%
C=CCNC(=O)CCCNC(=N)N.Cl | 98% | 12% | 0%
O=C(Cn1cc(C(F)(F)F)cc(Cl)c1=O)N1CCN(S(=O)(=O)c2ccc(Cl)cc2)CC1 | 99% | 69% | 14%
Cc1cc(=O)c(-c2ccc(Oc3cccc(C(F)(F)F)c3)cc2)c(C)[nH]1 | 97% and 96% | 97% and 95% | 8% and 14%
CN(N=Cc1ccccc1)C(=N)NCCCC#Cc1cccc(CN2CCCC2)c1 | 89% | 3% | 16%
COc1cccc(NC(=O)Nc2c(-c3cccc(C(F)(F)F)c3)c(C(F)(F)F)nn2C)c1 | 93% | 30% | 2%
CCOC(=O)[C@H](Cc1cc([N+](=O)[O-])c(Oc2ccc(OC)c(Cc3ccc(OC)c(C(C)C)c3)c2)c([N+](=O)[O-])c1)NC(=O)C(F)(F)F | 94% | 0% | 5%
